A selection: hits, their analogues and other compounds. The true share with any hit is near 5.3%.
Six1-Eya2 blk – inhibitors of human Six1/Eya2 interaction; actives 0.56% (n = 360,000); AlphaScreen GST-Six1/His-Eya2 binding, biochemical; hits give low values; Q15475+O00167; activity change, % (no concentration beside the values); in the data active = activity change below about -65%; inconclusive = mostly about -30% to -63%; also: % is scaled to controls: 0 for no effect and ±100 for the full control effect
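Homogeneous AlphaScreen proximity assay pairing GST-Six1 with His-tagged Eya2 (added as 5X mix: 250 nM and 500 nM) in 50 mM Tris pH 8.0, 300 mM NaCl, 1 mM TCEP. Glutathione donor and nickel acceptor beads; 1 h, 37 °C, dark.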
CtBP-E1A inh – inhibitors of CtBP/E1A interaction | AlphaScreen GST-E1A/His-CtBP binding, 1536-well; hits give low values | activity change, % (no concentration beside the values) | actives 0.49% (n = 340,000); in the data active = activity change below about -65%; inconclusive = mostly about -30% to -63%; also: % is scaled to controls: 0 for no effect and ±100 for the full control effect
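GST-E1A and His-tagged CtBP (125 nM each as 5X stock) were preincubated with pin-transferred compound for 2 h at 37 °C in the dark, then glutathione donor and nickel acceptor beads were added for 1 h before AlphaScreen reading.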
TDP1 inh – blocks human tyrosyl-DNA phosphodiesterase 1. Q9NUW8. recombinant TDP1, AlphaScreen DNA substrate cleavage. Potency, µM (doses to about 130 µM), for inactives: at the highest dose activity change, negative = inhibition, most hits filed as inhibitors. actives 0.28% (n = 350,000). AID 485290; also: potency is read from the fitted curve at half-maximal effect; % is scaled to controls: 0 for no effect and ±100 for the full control effect; nearly all actives have a fitted effect of over 40% in size
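Tdp1 1 nM final; 15 min RT w/ cpd; substrate 15 nM, 5 min; beads 10 ug/ml, 10 min; AlphaScreen read. Neg ctrl: no enzyme.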
JMJD2A Tudor inh – JMJD2A Tudor domain (human) inhibition; O75164; AlphaScreen JMJD2A-Tudor / H3K4me3 peptide binding; Potency, µM (top dose mostly 114 µM), for inactives: at the top dose activity change, negative = inhibition, hits mostly inhibitors; actives 4.4% (n = 390,000); AID 504339; also: potency is read from the fitted curve at half-maximal effect; % is scaled to controls: 0 for no effect and ±100 for the full control effect; nearly all actives have a fitted effect of over 50% in size
Target sequence (O75164 whole entry, looked up, the tested form may be a part): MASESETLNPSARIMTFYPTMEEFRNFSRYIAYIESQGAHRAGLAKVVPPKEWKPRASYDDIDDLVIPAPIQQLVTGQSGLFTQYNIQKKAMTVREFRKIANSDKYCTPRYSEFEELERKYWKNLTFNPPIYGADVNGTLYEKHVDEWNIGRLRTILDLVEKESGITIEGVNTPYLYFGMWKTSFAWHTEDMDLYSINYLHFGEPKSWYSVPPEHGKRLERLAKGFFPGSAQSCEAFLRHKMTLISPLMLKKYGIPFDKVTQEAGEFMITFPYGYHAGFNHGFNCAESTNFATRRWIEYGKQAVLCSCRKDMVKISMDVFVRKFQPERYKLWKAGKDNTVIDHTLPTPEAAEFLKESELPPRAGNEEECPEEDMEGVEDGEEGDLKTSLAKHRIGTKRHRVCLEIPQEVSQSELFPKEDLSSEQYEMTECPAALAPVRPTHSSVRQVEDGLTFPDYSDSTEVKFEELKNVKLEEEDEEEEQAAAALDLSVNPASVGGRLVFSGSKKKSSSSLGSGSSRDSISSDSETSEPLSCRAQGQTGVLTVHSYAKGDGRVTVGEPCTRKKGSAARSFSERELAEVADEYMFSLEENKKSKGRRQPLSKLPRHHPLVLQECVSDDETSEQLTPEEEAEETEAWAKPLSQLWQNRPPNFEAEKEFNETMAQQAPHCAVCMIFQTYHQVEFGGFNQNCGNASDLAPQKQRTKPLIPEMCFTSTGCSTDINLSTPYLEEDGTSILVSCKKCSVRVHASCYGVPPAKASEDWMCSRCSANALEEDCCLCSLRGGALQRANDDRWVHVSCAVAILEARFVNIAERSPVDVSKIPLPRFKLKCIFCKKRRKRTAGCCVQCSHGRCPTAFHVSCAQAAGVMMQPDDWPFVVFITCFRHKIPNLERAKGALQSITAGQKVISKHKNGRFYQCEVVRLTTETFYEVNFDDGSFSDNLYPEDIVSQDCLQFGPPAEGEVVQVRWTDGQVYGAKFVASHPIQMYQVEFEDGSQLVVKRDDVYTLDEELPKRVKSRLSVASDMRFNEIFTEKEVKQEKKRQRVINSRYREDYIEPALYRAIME
HP1b chromo inh – inhibitors of HP1-beta chromodomain binding to methylated histone tails; P83916; AlphaScreen HP1-beta / biotin-H3K9me3 peptide binding; Potency, µM (top dose mostly 114 µM), without a hit: top-dose activity change, negative = inhibition, most hits filed as inhibitors; actives 0.56% (n = 390,000); also: potency is read from the fitted curve at half-maximal effect; nearly all actives have a fitted effect of over 70% in size
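AlphaScreen: HP1-beta (50 nM) preformed 30 min with biotin-H3(1-18)K9me3 peptide (50 nM) in PBS pH 7.4, 0.01% Tween-20. Compound added for 30 min at RT, then streptavidin donor/nickel chelate acceptor beads (10 ug/mL) for 30 min.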
BAZ2B inh – inhibitors of human BAZ2B bromodomain | AlphaScreen BAZ2B-H3K14Ac peptide displacement | Q9UIF8 | Potency, µM (doses to about 114 µM), for the others: at the highest dose activity change, negative = inhibition, usual class: inhibitors | actives 4.4% (n = 360,000); also: potency is read from the fitted curve at half-maximal effect; % is scaled to controls: 0 for no effect and ±100 for the full control effect; nearly all actives have a fitted effect of over 60% in size
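Multi-concentration screen (max 110 uM) measuring displacement of acetylated histone H3 peptide from BAZ2B by AlphaScreen, using 50 nM protein, 50 nM peptide and 10 ug/mL streptavidin donor plus Ni-chelate acceptor beads.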
* = called active by the depositor; ? = inconclusive; · = not tested or not shown; [ ] = another dose, or the depositor's remark. Unless noted, calls follow the shape of the dose curve; as a rule, active = well fitted inhibition curve with a large enough effect; inconclusive = small, poorly fitted or top-dose-only effect; inactive = no such curve, though single readings can be large or run the other way.

SMILES | Six1-Eya2 blk | CtBP-E1A inh | TDP1 inh | JMJD2A Tudor inh | HP1b chromo inh | BAZ2B inh
COc1ccc(Cn2nnnc2C(c2ccccn2)N2CCN(c3ccc(O)cc3)CC2)cc1 (stereo not drawn) | · | · | · | 32µM* | ? | ·
COc1ccc(OC)c(Nc2nc(NCc3ccco3)c3ccccc3n2)c1 | -22 | -21 | · | 50µM* | ? | 40µM*
Cc1ccc(SCC(=O)Nc2ccc3oc(-c4cccc(Cl)c4)nc3c2)cc1 | · | · | -2% | -12% | 29% | 2%
CCOC(=O)c1c(NC(=O)c2noc3c2CC(C(C)(C)C)CC3)sc2c1CCCC2 (stereo not drawn) | · | · | -1% | 79µM* | ? | -2%
O=S(=O)(Nc1cccc2ccccc12)c1ccccc1 | -1 | 6 | 1% | -23% | 15% | -1%
NC(=O)c1ccc(NC(=O)c2cncn2-c2ccccc2)cc1 | 5 | 5 | · | ? | -4% | 3%
NCc1csc(Nc2cc(Oc3ccccc3)ncn2)n1 | ? | -77* | · | · | · | ·
COc1ccc(-n2c(=O)c3c(c4cc(OC)ccc4n3C)n(Cc3cccc(OC)c3)c2=O)cc1 | · | · | 8% | 20% | 54% | -2%
S=c1[nH]nc(-c2cccnc2)n1-c1ccc2c(c1)OCCO2 | -1 | -8 | -1% | 25µM* | 19% | -11%
CC1CCN(S(=O)(=O)c2ccc3nc(NCc4ccc(F)cc4)ccc3c2)CC1 | · | · | -3% | 8% | 43% | -2%
Cc1nn(C)c2c1c(-c1ccccc1)cc(=O)n2Cc1ccc(Cl)cc1 | · | · | -7% | 43% | 88% | 24%
COc1ccc(/C=N/N2CCN(Cc3ccc(C)cc3)CC2)cc1Br | -13 | · | · | 50µM* | ? | 35µM*
CCc1ccc(C(=O)NC(=S)Nc2ccc(N3CCOCC3)cc2)cc1 | -13 | · | 10% | ? | ? | 20µM*
CCN(CC)S(=O)(=O)c1cccc(C(=O)N/N=C/c2cccc(O)c2O)c1 | -87* | -93* | 5% | -27% | 14% | 8%
CN(C)C(CNC(C(=O)Nc1ccc([N+](=O)[O-])cc1Br)c1ccccc1)c1ccccc1 (stereo not drawn) | ? | -24 | -3% | 35µM* | ? | ·
Cc1ccc(-n2c(COc3ccccc3)n[nH]c2=S)cc1 | 9 | 2 | -2% | -35% | 16% | -20%
O=C(N/N=C/c1ccc[nH]1)c1cc2ccccc2cc1O | -11 | -12 | 7%[0.0935 µM] | ? | -2% | 40µM*
O=C1/C(=C/c2ccccn2)SC(=S)N1c1ccc(O)cc1 | -7 | -12 | · | -30% | 6% | -28%
CC(Sc1nc2c(c(=O)[nH]1)CCCC2)C(=O)Nc1ccc(Br)cn1 (stereo not drawn) | -3 | 0 | 40µM* | ? | 8% | ?
O=C(NCCc1ccccc1)C1CCCN(c2cnccn2)C1 (stereo not drawn) | 6 | · | 2% | 28µM* | ? | -7%
CCC(=O)N(CC)C1=C(O)c2ccccc2C(=O)C1=O | -6 | -7 | 6% | 5.6µM* | ? | 45µM*
CCOc1ccc(CNC(=O)c2ccccc2NC(=O)C2=CSCCO2)cc1 | -3 | 1 | 1% | 32µM* | -2% | -17%
C=CC1=C(C(=O)O)N2C(=O)[C@@H](NC(=O)/C(=N\O)c3csc(N)n3)[C@H]2SC1 (stereo in doubt) | -90* | -85* | · | 20µM* | 5% | ·
Cc1ccc(C)c(N2CCN(C(=O)c3cc4c(=O)n(Cc5cccnc5)ccc4nc3C)CC2)c1 | · | · | 7% | -18% | 48% | -18%
Cc1cccc[n+]1CC(=O)c1ccc([N+](=O)[O-])cc1 | -3 | 3 | · | -6% | 46% | ·
SMILES | Six1-Eya2 blk | CtBP-E1A inh | TDP1 inh | JMJD2A Tudor inh | HP1b chromo inh | BAZ2B inh
O=[N+]([O-])c1ccc2c(c1)ncn2-c1ccccc1 | 4 | 6 | 3% | -9% | 15% | 1%
Cc1cccc(C)c1N1CCN(C(=O)Nc2ccc3c(c2)OCCO3)CC1 | -10 | -5 | 4% | 50µM* | 22% | ?
CNC(=S)NCc1ccc2[nH]c(C)cc2c1 | -8 | · | 8% | ? | -6% | ·
COc1ccc(N2CCN(CC(O)COc3cc(C)cc(C)c3)CC2)cc1 (stereo not drawn) | -6 | -27 | · | ? | -16% | 40µM*
Cc1cccc(NC(=O)Cn2c(=O)n(Cc3ccccc3)c(=O)c3sc4ccccc4c32)c1 | · | · | 0% | -6% | 15% | 10%
COc1ccccc1C(=O)OCc1cc(=O)n2c(C)csc2n1 | · | · | 6% | -11% | -5% | -2%
CCCCn1c(NCc2ccc(N(C)C)cc2)nc2ccccc21 | ? | -8 | 2% | 40µM* | ? | 40µM*
COC(=O)c1sc(NC(=S)NNC(=O)c2c(Br)c(C)nn2C)c(C(=O)OC)c1C | -20 | -20 | 5%[56.1 µM] | 50µM* | -19% | 25µM*
CO[C@@H]1COC(=O)CCC[C@@H](C)[C@H](OC)COC(=O)CCC[C@H]1C | · | · | 5%[21 µM] | · | · | ·
Cc1ccc(NC(=O)CNC(=O)OCc2ccccc2)cc1C | 12 | 7 | 7% | 56µM* | -3% | -4%
O=C(CCS(=O)(=O)c1ccc2c(c1)NC(=O)CS2)NCCc1ccc(Cl)cc1 | 6 | 3 | 0% | 16µM* | 13% | -18%
CCOc1ccc2c(c1)nc(C)n2C | -12 | -19 | 0% | -9% | 22% | -7%
CN(C)CCCNC(=O)c1ccc(/C=N/O)nc1 | ? | ? | 3% | 1.4µM* | -31% | 10%
CCOc1ccc(CNC(=O)Cc2ccc(NC(=O)N3CCSc4ncccc43)cc2)cc1 | · | · | 3% | -8% | 25% | -17%
O=C(NCCNCc1ccccn1)c1ccco1 | ? | ? | 0% | -17% | 37% | ?
COc1ccc(CCNC(=O)C2CC2)cc1OC | -2 | 0 | 2% | 1% | 14% | ·
Cc1ccccc1Nc1nc(NCc2ccco2)c2ccccc2n1 | 1 | 11 | 11% | 56µM* | ? | ?
COc1cccc2sc(N3CCN(C(=O)CCS(=O)(=O)c4ccc(F)cc4)CC3)nc12 | · | · | 5% | -12% | 0% | -5%
